# According to the supplement of paper PMC10981050:
# Several values for one entry are separate records, joined by “and”; a condition that tells them apart may be missing. Equal entries are not always repeated. Structures can show the parent of a compound that is named as a salt.
# Key:
# Assay in all cases: cell viability relative to vehicle control; higher = less cytotoxic
# Conditions in all cases: 10 µM
# K562 = test system: K562
# Outline: (§1)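 CRISPR-edited mutant clones and isogenic wild-type clones from four leukaemia lines were screened against Selleck bioactive, kinase and epigenetic probe libraries, with identity-inconsistent compounds excluded. Each compound was acoustically dispensed at a single 10 µM dose into 384-well plates holding 2000 cells in 50 µL medium per well. After 48 h the supernatant was removed and CellTiter-Glo luminescence was read. Viability was expressed as percent of the on-plate vehicle control and analysed in Genedata Screener.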
# MARIMO = test system: MARIMO
# Outline: as §1
# MOLM14 = test system: MOLM14
# Outline: as §1
# OCI-AML2 = test system: OCI-AML2
# Outline: as §1
Structure (SMILES),cell viability (K562; SRSF2 genotype: SRSF2 P95H/wt),cell viability (K562; SRSF2 genotype: SRSF2 wt/wt) [%],cell viability (MARIMO; SRSF2 genotype: SRSF2 P95H/wt) [%],cell viability (MARIMO; SRSF2 genotype: SRSF2 wt/wt) [%],cell viability (MOLM14; SRSF2 genotype: SRSF2 P95H/wt) [%],cell viability (MOLM14; SRSF2 genotype: SRSF2 wt/wt) [%],cell viability (OCI-AML2; SRSF2 genotype: P95H/wt) [%],cell viability (OCI-AML2; SRSF2 genotype: wt/wt) [%]
N[C@@H](Cc1cc(I)c(Oc2cc(I)c(O)c(I)c2)c(I)c1)C(=O)O [L-Thyroxine],87.7% and 96.4%,101,106,114,98.8,106,102,114
CNC(=O)c1ccccc1Nc1cc(Nc2ccc(N3CCOCC3)cc2OC)ncc1C(F)(F)F,77.7% and 90%,82.8,38.6,35.2,11.4,11.4,21.3,26.5
Clc1ccc(C(Cn2ccnc2)OCc2c(Cl)cccc2Cl)c(Cl)c1 (stereo not given) [Isoconazole nitrate (Travogen)],73.3% and 76.4%,68.3,70.2,73.2,77.6,79.6,75.9,69.7
CCCN1CCCC[C@H]1C(=O)Nc1c(C)cccc1C [Ropivacaine HCl],91% and 94.8%,94.2,99.7,89,95,95.4,98,95.6
O=C1C(c2c(O)[nH]c3ccccc23)=Nc2ccccc21 [Indirubin],92.2% and 98.7%,87.3,92.3,87.8,87.5,87.9,91.8,92.9
C[C@@H](O[C@H]1OCCN(Cc2nn(P(=O)(O)O)c(=O)[nH]2)[C@H]1c1ccc(F)cc1)c1cc(C(F)(F)F)cc(C(F)(F)F)c1 [Fosaprepitant dimeglumine salt],52.4% and 55.7%,57,53.1,52.6,60.9,65,52.4,58
CC1C(=O)OC2C(O)C34C5CC(C(C)(C)C)C36C(OC(=O)C6O)OC4(C(=O)O5)C12O (stereo not given) [Ginkgolide B],110%,114,111,109,107,109,113,105
Nc1nc(NCCNc2ncc(-n3ccnc3)c(-c3ccc(Cl)cc3Cl)n2)ccc1[N+](=O)[O-],110% and 106%,99.1,125,132,109,115,131,148
Clc1cccc(CN=C2Nc3ccccc3NC23CCNCC3)c1 [Liproxstatin-1],68.8% and 75.6%,70,73,70.1,68.9,80.1,93.5,71.5
COC(=O)C1=C(C)NC(C)=C(C(=O)OCCN(C)Cc2ccccc2)C1c1cccc([N+](=O)[O-])c1 (stereo not given) [Nicardipine HCl],79.8% and 89.1%,80.5,81.8,91.3,87.9,81.1,85.8,85
O=C(c1ccc(Cl)cc1Cl)n1nnc2ccccc21,54.8% and 62.1%,70.3,48.4,46.2,59.3,49.6,37.9,29.3
COc1cc(OC)c(NC(=O)Nc2cc(C)on2)cc1Cl,91.9% and 83.8%,85.7,86.4,86.6,61.3,74.5,73.4,74.3
O=C(Cn1cnnn1)N[C@@H]1C(=O)N2C(C(=O)O)=C(CSc3nncs3)CS[C@H]12 [Ceftezole],102% and 97.3%,103,96.3,105,105,104,103,109
CC(C)(c1ccc(OCC(O)CO)cc1)c1ccc(OCC(O)CCl)cc1 (stereo not given),82.3% and 81.7%,85.8,83.5,104,86,90.9,84.8,86.5
CC(C)=CCC/C(C)=C/C=O [Citral],96% and 106%,94.4,88.4,98.9,88.2,94.8,95.3,92
CC1(C)CC[C@]2(C(=O)O)CC[C@]3(C)C(=CC[C@@H]4[C@@]5(C)C[C@@H](O)[C@H](O)C(C)(C)[C@@H]5CC[C@]43C)[C@@H]2C1 [Maslinic acid],84.2% and 80.1%,84.5,91.3,108,90.7,86.9,77,82.2
O=C1Cc2cc(CCN3CCN(c4nsc5ccccc45)CC3)c(Cl)cc2N1 [Ziprasidone hydrochloride],87% and 98.6%,97,88.7,95.2,37.8,81.3,91.9,88.1
CC1(C)S[C@@H]2[C@H](NC(=O)[C@H](N)c3ccccc3)C(=O)N2[C@H]1C(=O)O [Ampicillin sodium],99% and 108%,102,109,109,102,107,109,95.7
CS(=O)(=O)c1ccc(-c2cnc(NCc3ccco3)n3cnnc23)cc1,99.9% and 93.9%,97.2,103,99.5,100,98.5,101,110
Cc1ccc(Nc2ncc3c(n2)N(C)C(=O)N(c2cc(NC(=O)c4cccc(C(F)(F)F)c4)ccc2C)C3)cn1,57.3% and 59.5%,43.1,38.1,37.4,17.9,17.5,40.8,35.2

Structure (SMILES),cell viability (K562; SRSF2 genotype: SRSF2 P95H/wt),cell viability (K562; SRSF2 genotype: SRSF2 wt/wt) [%],cell viability (MARIMO; SRSF2 genotype: SRSF2 P95H/wt) [%],cell viability (MARIMO; SRSF2 genotype: SRSF2 wt/wt) [%],cell viability (MOLM14; SRSF2 genotype: SRSF2 P95H/wt) [%],cell viability (MOLM14; SRSF2 genotype: SRSF2 wt/wt) [%],cell viability (OCI-AML2; SRSF2 genotype: P95H/wt) [%],cell viability (OCI-AML2; SRSF2 genotype: wt/wt) [%]
COc1ccc(-c2cc(=O)c3c(OC)c(OC)c(OC)c(OC)c3o2)cc1OC [Nobiletin (Hexamethoxyflavone)],94.6% and 90.6%,92.6,79.1,82.1,83.3,81.3,74.5,81.5
COc1cc(C=O)ccc1O [Vanillin],94.2% and 102%,99.7,102,105,103,102,105,97.5
COC(=O)C1=C(C)NC(C)=C(C(=O)OC(C)C)C1c1cccc2nonc12 (stereo not given) [Isradipine (Dynacirc)],95.3% and 96.5%,97.3,99.4,103,101,100,93.2,99.5
CC(C)Oc1ccc(-c2nc(-c3cccc4c3CC[C@@H]4NCCO)no2)cc1C#N [Ozanimod (RPC1063)],34% and 30.5%,30.6,27.3,32.2,38.6,40.5,29,34.4
COc1ccc2c(O[C@@H]3C[C@H]4C(=O)N[C@]5(C(=O)NS(=O)(=O)C6CC6)C[C@H]5/C=C\CCCCN(C)C(=O)[C@@H]4C3)cc(-c3nc(C(C)C)cs3)nc2c1C,70.6% and 60.2%,62.9,61.6,75.3,79.1,71.6,55.2,58.8
C[C@H]1O[C@@H](n2cc(F)c(=O)[nH]c2=O)[C@H](O)[C@@H]1O [Doxifluridine],102% and 95%,92.1,100,104,96.5,105,97.3,99.7
Clc1ncnc2nc[nH]c12 [6-Chloropurine],88.9% and 82.6%,82.7,92.3,87,88.9,90.3,83.3,87.9
O=c1cc(-c2cccc3c2Sc2ccccc2S3)oc(N2CCOCC2)c1,98.7% and 93.1%,91.2,105,103,93.6,95.5,85.7,88.8
O=C(O)c1ccc2c(c1)C(=O)c1ccccc1C2=O [Anthraquinone-2-carboxylic Acid],100% and 101%,92.5,98,92,102,98.5,96.3,94.9
COC1CCN(C(=O)c2cc(Cc3n[nH]c(=O)c4ccccc34)ccc2F)CC1,78.6% and 83.8%,86,81.5,97.1,57.9,34.7,51.2,62.1
COc1ccc([C@@H]2CC(=O)c3c(O)cc(O[C@@H]4O[C@H](CO[C@@H]5O[C@@H](C)[C@H](O)[C@@H](O)[C@H]5O)[C@@H](O)[C@H](O)[C@H]4O)cc3O2)cc1O [Hesperidin],105% and 115%,111,107,109,109,113,112,97.2
O=C(Nc1cccc2cccnc12)c1ccc(N2C(=O)C3C4C=CC(C4)C3C2=O)cc1 (stereo not drawn) [IWR-1-endo],95.8% and 94%,101,100,103,111,118,97.9,98.8
COc1c2occc2cc2ccc(=O)oc12 [Methoxsalen (Oxsoralen)],108% and 106%,107,106,106,105,111,98.1,107
CCOCCn1c(C2CCN(CCc3ccc(C(C)(C)C(=O)O)cc3)CC2)nc2ccccc21 [Bilastine],105% and 108%,113,107,104,107,106,108,96.2
O=C(N/N=C/c1cc(O)c(O)cc1O)c1cc2ccccc2cc1O [Dyngo-4a],78.9% and 81.5%,78,67.3,89.5,64.9,72,85.1,79.3
CCCOc1ccc2c(c1)CC[C@@H]1[C@@H]2CC[C@]2(C)[C@@H](OC)CC[C@@H]12 [Promestriene],86.2% and 89.4%,94.1,76.6,89.8,83.1,97.2,59.6,66.2
C=CC(=O)N1CC(N2CCN(C(=O)CNc3cc(C4(C)CC4)c(Cl)cc3O)CC2)C1,93.9% and 95.2%,97.3,88.9,102,86.1,104,112,108
OC[C@@H](O)[C@@H](O)[C@H](O)[C@H](O)CO [D-Mannitol (Osmitrol)],98% and 97.7%,106,107,116,107,109,97,100
O=C(Nc1ccc(O)cc1)c1ccccc1O [Osalmid],98.1% and 108%,98.3,93,95.8,107,109,99,87.3
COc1cccc2c1C(=O)c1c(O)c3c(c(O)c1C2=O)C[C@@](O)(C(=O)CO)C[C@@H]3O[C@H]1C[C@H](N)[C@@H](O)[C@H](C)O1 [Epirubicin Hydrochloride],4.6% and 11.6%,7.29,4.26,2.14,1.38,0.76,1.59,11.3
